# Key:
# [1] = target: T1, Ephrin type-B receptor 1 (Homo sapiens) (UniProt P54762); conditions: at 10 µM
# T1 sequence (whole entry): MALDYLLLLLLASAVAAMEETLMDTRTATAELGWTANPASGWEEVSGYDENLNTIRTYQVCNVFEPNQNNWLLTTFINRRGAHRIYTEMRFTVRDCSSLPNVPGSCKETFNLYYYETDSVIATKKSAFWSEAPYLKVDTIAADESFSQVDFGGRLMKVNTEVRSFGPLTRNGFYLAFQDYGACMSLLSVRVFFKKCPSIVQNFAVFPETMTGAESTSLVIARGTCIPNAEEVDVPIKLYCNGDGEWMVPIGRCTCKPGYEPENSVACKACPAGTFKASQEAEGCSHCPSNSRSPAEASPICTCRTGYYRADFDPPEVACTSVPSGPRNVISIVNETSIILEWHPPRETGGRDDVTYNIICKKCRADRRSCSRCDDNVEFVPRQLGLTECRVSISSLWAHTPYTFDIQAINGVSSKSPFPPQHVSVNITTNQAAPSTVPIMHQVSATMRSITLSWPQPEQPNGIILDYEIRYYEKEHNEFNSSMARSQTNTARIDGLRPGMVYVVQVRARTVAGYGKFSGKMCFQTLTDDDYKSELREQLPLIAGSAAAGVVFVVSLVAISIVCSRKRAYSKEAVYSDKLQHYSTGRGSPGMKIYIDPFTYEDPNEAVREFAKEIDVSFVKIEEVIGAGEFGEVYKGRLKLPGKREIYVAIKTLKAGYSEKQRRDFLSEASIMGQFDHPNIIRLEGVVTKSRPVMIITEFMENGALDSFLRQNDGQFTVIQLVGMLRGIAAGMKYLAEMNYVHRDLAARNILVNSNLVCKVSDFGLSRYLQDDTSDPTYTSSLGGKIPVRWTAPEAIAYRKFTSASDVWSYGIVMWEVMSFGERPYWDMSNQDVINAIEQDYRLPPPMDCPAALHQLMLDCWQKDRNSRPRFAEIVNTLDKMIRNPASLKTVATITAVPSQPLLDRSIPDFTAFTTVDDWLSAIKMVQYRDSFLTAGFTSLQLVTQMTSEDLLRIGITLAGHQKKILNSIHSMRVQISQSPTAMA
# [2] = target: T2, Ephrin type-B receptor 2 (Homo sapiens) (UniProt P29323); conditions: at 1 µM
# T2 sequence (whole entry): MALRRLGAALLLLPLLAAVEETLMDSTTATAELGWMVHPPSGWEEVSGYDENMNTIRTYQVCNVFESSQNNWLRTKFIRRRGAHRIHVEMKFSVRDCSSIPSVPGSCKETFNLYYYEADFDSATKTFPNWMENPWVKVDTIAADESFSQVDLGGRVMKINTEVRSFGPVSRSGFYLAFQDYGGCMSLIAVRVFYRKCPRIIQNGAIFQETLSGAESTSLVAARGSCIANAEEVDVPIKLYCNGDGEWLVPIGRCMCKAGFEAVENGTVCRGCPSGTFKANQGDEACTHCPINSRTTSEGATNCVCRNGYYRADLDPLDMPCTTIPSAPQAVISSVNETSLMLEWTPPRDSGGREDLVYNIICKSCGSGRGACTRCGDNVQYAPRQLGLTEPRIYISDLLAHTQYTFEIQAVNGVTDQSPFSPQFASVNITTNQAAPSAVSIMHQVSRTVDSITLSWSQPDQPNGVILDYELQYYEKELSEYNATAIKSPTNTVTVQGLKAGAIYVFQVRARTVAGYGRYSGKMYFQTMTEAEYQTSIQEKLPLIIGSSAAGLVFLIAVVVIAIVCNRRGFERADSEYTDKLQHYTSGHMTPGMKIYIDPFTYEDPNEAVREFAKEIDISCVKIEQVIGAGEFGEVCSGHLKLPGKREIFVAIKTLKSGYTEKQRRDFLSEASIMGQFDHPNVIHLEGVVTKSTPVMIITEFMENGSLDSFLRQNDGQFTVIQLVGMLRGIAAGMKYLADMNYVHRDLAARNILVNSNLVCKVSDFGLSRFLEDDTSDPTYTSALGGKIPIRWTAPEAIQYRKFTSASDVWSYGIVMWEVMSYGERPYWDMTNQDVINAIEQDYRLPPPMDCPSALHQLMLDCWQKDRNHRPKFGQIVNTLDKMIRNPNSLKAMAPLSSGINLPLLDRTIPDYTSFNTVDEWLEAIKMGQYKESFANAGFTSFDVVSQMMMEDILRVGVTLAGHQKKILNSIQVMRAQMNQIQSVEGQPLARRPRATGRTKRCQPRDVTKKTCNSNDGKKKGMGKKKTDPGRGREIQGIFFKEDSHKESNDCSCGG
# [3] = target: T2, Ephrin type-B receptor 2 (Homo sapiens); conditions: at 10 µM
# [4] = target: T3, Ephrin type-B receptor 3 (Homo sapiens) (UniProt P54753); conditions: at 1 µM
# T3 sequence (whole entry): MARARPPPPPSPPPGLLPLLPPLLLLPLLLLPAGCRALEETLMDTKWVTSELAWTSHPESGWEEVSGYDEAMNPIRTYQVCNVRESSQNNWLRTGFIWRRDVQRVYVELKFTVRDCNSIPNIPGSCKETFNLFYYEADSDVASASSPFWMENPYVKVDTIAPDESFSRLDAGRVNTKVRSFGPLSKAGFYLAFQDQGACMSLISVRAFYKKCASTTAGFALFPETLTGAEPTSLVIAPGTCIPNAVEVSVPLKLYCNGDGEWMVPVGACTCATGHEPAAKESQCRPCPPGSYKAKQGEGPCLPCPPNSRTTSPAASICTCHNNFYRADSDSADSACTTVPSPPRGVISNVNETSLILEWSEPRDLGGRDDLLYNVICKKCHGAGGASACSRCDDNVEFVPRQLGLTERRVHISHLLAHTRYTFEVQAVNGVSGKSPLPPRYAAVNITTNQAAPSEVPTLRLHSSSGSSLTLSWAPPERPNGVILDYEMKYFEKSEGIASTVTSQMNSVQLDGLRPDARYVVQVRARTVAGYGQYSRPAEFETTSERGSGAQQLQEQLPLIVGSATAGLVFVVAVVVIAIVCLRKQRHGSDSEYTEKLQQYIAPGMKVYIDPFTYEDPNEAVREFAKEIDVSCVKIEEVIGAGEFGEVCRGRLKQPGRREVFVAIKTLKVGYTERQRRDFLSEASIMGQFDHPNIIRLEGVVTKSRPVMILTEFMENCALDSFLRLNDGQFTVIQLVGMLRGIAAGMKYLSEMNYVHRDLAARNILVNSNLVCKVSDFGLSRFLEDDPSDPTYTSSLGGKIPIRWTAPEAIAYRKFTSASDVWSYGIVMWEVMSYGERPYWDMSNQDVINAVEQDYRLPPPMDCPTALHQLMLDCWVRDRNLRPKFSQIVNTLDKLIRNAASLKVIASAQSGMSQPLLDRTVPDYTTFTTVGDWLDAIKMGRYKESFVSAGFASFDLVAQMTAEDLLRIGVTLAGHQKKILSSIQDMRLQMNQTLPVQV
# [5] = target: T3, Ephrin type-B receptor 3 (Homo sapiens); conditions: at 10 µM
# [6] = target: T4, Ephrin type-B receptor 4 (Homo sapiens) (UniProt P54760); conditions: at 1 µM
# T4 sequence (whole entry): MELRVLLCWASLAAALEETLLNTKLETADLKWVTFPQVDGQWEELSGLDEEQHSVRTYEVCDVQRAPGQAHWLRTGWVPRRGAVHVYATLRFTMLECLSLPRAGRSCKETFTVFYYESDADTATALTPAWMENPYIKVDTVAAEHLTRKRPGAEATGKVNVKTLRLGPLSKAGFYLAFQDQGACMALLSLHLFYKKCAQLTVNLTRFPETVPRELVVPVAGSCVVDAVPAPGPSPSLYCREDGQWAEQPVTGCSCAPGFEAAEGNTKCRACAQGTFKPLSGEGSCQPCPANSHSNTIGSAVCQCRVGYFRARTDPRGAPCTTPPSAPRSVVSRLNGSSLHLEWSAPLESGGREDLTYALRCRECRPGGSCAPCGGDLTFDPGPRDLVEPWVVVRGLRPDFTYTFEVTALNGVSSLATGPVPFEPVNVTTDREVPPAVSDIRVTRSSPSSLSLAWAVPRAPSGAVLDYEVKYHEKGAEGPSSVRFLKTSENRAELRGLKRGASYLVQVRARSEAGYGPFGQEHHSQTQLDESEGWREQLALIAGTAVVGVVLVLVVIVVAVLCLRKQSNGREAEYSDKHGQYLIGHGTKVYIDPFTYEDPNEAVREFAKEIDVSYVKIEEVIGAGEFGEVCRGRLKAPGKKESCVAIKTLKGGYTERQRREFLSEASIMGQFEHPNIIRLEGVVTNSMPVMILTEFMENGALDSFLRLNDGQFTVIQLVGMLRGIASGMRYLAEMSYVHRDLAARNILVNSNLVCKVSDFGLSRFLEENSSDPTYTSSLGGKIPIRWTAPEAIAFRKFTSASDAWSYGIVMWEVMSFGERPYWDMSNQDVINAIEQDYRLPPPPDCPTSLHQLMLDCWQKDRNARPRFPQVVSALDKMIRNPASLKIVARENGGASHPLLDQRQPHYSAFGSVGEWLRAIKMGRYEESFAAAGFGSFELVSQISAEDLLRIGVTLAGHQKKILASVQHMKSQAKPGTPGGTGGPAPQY
# [7] = target: T4, Ephrin type-B receptor 4 (Homo sapiens); conditions: at 10 µM
# [8] = target: Receptor tyrosine-protein kinase erbB-4 (Homo sapiens) (UniProt Q15303); conditions: at 1 µM
# Chain of Receptor tyrosine-protein kinase erbB-4 (Homo sapiens) (Q15303 whole entry): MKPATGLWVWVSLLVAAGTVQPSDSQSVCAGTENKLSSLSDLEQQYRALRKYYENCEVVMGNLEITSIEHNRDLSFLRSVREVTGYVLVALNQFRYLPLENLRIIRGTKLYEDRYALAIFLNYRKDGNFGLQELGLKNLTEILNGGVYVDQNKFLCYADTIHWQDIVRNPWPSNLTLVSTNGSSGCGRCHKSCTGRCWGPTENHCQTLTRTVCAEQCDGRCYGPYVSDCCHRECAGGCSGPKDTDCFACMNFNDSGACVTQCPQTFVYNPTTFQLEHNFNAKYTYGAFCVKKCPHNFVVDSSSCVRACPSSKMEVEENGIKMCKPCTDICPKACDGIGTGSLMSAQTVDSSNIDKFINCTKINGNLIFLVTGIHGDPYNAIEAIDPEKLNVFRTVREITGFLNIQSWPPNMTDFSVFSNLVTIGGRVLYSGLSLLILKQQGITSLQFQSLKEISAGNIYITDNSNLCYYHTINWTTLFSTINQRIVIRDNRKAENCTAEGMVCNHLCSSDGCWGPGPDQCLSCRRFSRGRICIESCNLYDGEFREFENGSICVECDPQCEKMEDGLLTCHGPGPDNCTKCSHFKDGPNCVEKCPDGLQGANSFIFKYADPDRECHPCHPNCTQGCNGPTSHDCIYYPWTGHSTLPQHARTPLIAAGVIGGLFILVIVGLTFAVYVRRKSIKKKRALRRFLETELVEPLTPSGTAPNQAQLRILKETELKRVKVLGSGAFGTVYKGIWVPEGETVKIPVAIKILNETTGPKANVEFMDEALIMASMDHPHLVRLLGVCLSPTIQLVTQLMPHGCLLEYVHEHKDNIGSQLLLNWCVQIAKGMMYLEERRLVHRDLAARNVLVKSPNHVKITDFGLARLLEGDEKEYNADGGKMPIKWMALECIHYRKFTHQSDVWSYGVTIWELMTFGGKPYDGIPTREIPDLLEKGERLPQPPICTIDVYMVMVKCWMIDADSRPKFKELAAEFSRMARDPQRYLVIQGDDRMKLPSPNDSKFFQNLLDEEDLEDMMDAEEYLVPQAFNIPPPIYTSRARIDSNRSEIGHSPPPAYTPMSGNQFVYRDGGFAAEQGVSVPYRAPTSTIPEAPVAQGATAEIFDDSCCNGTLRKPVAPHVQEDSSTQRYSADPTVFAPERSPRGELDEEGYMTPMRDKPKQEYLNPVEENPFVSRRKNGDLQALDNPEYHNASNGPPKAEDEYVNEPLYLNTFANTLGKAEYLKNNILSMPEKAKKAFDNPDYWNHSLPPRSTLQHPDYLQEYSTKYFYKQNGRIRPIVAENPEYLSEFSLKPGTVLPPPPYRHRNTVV
# [9] = target: Receptor tyrosine-protein kinase erbB-4 (Homo sapiens) (UniProt Q15303); conditions: at 10 µM
# [10] = target: Focal adhesion kinase 1 (Homo sapiens) (UniProt Q05397); conditions: at 1 µM
# Chain of Focal adhesion kinase 1 (Homo sapiens) (Q05397 2-1052 limits assumed): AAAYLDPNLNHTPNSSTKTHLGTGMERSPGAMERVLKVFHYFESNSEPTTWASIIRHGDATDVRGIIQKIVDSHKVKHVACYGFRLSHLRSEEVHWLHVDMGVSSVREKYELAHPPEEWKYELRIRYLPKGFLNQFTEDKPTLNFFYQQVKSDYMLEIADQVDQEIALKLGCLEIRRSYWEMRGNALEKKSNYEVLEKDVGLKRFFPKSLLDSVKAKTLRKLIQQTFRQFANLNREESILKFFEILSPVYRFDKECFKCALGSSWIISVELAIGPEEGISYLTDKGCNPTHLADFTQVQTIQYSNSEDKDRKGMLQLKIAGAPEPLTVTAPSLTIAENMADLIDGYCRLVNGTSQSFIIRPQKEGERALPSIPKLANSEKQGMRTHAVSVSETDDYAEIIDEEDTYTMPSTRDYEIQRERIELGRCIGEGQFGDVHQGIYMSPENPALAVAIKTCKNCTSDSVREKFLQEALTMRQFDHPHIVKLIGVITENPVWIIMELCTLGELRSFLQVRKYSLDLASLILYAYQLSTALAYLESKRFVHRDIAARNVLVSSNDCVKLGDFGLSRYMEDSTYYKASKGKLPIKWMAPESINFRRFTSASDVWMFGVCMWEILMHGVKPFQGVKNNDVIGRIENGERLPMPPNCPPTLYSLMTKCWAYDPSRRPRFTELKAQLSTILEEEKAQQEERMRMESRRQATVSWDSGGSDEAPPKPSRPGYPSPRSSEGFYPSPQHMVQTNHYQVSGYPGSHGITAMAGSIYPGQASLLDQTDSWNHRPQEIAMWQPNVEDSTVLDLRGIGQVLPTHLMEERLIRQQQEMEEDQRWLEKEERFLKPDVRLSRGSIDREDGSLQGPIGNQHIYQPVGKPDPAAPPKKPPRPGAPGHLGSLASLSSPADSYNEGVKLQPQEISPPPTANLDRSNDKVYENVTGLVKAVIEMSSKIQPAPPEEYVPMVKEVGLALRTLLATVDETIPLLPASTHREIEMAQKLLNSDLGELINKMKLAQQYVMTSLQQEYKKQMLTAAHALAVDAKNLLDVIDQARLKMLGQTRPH
compound,measurement,setting,value
CCC(=O)Nc1ccc2ncnc(Nc3cccc(Br)c3)c2c1,residual activity,[1],97%
same,residual activity,[2],105%
same,residual activity,[3],55%
same,residual activity,[4],111% (inactive)
same,residual activity,[5],120%
same,residual activity,[6],81%
same,residual activity,[7],57%
same,residual activity,[8],59%
same,residual activity,[9],58%
same,residual activity,[10],131%
